Assay [1] has as its target Sphingosine kinase 1 (Homo sapiens) (UniProt Q9NYA1). The conditions noted are these: at 1 µM.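 Note: mean SPHK1 inhibition value reported from the GSK PKIS kinase panel screen.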
Assay [2] deals with T1, Sphingosine kinase 2 (Homo sapiens) (UniProt Q9NRA0).
T1 sequence (whole entry): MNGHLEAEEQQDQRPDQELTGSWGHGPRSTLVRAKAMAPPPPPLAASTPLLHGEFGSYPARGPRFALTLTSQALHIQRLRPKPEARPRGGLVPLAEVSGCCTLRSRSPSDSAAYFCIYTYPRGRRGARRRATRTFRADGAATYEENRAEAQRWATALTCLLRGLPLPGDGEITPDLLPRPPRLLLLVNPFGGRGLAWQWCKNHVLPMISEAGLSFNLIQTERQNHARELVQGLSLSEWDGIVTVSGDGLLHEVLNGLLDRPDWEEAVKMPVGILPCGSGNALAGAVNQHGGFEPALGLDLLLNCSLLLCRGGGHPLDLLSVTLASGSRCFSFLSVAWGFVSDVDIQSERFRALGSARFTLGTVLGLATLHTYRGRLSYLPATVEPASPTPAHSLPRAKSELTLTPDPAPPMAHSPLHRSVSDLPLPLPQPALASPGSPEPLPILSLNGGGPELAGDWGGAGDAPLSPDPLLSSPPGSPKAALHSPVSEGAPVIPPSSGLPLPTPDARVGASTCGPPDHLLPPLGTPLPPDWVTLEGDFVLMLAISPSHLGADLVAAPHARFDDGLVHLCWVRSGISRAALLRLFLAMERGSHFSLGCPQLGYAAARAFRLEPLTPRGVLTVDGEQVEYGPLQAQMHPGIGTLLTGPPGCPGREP
The conditions noted are these: at 0.1 µM.

Assay [3] concerns the target T1, Sphingosine kinase 2 (Homo sapiens). Conditions: at 1 µM.
Assay [4] has as its target Casein kinase II subunit alpha (Homo sapiens) (UniProt P68400). Conditions: at 0.1 µM.
Assay [5] has the same target. Conditions: at 1 µM.
In assay [6] the target is T2, Inhibitor of nuclear factor kappa-B kinase subunit alpha (Homo sapiens) (UniProt O15111).
T2 sequence (whole entry): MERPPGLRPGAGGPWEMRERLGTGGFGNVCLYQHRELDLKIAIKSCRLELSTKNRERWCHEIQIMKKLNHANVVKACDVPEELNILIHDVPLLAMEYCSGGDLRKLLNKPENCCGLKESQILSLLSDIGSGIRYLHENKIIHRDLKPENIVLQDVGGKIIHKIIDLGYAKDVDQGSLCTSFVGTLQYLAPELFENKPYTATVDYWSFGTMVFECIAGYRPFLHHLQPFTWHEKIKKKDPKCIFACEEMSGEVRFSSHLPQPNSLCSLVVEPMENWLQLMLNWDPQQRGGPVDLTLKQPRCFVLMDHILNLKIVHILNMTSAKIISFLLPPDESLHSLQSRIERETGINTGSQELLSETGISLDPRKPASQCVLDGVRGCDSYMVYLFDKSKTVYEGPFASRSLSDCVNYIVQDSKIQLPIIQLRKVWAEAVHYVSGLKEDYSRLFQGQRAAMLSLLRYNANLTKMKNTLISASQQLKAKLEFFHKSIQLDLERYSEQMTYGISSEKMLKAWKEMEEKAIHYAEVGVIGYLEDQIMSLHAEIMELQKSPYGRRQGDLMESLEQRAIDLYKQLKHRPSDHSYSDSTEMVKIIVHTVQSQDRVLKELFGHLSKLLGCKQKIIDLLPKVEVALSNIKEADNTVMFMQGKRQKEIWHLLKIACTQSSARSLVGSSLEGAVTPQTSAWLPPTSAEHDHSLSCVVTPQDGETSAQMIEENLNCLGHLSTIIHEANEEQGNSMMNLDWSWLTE
The conditions noted are these: at 0.1 µM.

The target of assay [7] is T2, Inhibitor of nuclear factor kappa-B kinase subunit alpha (Homo sapiens). The conditions noted are these: at 1 µM.
The target in assay [8] is T3, Inhibitor of nuclear factor kappa-B kinase subunit beta (Homo sapiens) (UniProt O14920).
T3 sequence (whole entry): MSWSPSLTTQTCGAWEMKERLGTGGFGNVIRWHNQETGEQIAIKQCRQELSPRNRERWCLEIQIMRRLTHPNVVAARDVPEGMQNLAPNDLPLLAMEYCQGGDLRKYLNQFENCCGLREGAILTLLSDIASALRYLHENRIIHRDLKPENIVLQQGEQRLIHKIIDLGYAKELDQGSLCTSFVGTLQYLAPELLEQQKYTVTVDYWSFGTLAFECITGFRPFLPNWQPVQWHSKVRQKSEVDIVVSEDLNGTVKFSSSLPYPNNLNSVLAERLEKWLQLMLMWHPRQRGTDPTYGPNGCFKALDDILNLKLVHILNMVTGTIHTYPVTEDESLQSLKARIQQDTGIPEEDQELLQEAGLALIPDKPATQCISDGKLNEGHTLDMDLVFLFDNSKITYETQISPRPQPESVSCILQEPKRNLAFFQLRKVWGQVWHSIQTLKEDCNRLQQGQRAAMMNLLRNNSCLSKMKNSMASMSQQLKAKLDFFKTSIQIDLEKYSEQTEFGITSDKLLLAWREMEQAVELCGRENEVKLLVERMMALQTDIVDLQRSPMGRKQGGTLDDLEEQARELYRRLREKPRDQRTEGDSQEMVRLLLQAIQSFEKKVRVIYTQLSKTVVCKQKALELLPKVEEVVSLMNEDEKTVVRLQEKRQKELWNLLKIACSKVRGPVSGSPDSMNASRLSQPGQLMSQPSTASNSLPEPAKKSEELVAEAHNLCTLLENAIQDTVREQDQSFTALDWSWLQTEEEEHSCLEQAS
The conditions noted are these: at 0.1 µM.

Assay [9] has as its target T3, Inhibitor of nuclear factor kappa-B kinase subunit beta (Homo sapiens). The conditions noted are these: at 1 µM.
Assay [10] concerns the target T4, Inhibitor of nuclear factor kappa-B kinase subunit epsilon (Homo sapiens) (UniProt Q14164).
T4 sequence (whole entry): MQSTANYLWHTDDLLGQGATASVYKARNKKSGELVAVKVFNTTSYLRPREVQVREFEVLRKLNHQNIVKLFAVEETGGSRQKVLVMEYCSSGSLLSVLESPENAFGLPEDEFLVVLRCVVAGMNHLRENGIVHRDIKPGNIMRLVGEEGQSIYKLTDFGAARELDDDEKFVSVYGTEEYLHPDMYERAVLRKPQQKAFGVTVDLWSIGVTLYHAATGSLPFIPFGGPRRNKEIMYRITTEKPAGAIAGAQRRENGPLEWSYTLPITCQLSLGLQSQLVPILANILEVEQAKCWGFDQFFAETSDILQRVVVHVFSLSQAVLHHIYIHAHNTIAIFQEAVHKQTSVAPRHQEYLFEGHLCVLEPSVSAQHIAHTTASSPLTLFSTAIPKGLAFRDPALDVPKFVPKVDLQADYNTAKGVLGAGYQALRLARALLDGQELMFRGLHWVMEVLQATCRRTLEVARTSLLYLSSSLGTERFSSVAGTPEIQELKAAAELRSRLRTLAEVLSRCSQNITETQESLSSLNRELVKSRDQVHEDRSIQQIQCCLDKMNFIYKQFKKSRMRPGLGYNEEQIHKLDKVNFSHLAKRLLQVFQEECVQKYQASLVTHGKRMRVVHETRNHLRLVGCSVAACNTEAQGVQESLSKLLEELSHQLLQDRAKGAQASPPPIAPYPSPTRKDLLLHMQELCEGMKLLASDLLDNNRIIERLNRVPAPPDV
The conditions noted are these: at 0.1 µM.

Assay [11] deals with T4, Inhibitor of nuclear factor kappa-B kinase subunit epsilon (Homo sapiens). Conditions: at 1 µM.
Assay [12] has as its target T5, Serine/threonine-protein kinase Nek1 (Homo sapiens) (UniProt Q96PY6).
T5 sequence (whole entry): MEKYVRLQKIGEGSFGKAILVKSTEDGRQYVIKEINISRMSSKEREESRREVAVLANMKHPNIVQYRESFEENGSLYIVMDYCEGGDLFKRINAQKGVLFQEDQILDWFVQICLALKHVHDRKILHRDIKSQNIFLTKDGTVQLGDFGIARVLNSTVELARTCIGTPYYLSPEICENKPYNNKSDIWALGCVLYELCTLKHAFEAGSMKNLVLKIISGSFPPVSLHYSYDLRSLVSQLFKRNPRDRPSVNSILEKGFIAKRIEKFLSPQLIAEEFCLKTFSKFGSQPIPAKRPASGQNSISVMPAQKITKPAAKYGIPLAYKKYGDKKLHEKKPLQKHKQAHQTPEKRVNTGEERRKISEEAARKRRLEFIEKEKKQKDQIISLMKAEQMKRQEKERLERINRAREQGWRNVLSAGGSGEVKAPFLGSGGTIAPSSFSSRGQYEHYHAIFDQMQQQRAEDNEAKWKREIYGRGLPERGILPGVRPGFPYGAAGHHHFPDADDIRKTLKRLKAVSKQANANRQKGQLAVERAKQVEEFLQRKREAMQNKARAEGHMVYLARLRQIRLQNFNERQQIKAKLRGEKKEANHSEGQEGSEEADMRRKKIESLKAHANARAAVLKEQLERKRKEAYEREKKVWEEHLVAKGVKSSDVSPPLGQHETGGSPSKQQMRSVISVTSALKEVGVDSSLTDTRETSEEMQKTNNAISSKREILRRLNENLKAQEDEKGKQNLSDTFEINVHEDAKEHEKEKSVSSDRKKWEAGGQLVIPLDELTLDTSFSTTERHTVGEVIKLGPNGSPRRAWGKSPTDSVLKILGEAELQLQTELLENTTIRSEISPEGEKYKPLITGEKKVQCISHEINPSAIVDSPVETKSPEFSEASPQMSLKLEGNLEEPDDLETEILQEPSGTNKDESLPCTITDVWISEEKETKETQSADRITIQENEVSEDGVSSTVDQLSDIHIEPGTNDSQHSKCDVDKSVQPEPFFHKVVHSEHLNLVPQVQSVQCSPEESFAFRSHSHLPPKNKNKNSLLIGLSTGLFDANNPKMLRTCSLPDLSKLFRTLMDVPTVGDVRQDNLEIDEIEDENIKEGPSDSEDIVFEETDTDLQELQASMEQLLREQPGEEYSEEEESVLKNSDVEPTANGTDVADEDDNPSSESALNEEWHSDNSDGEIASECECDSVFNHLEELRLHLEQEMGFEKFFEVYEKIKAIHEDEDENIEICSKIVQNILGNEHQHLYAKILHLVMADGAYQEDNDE
Conditions: at 0.1 µM.

Assay [13] has as its target T5, Serine/threonine-protein kinase Nek1 (Homo sapiens). Conditions: at 1 µM.
The target of assay [14] is T6, Serine/threonine-protein kinase Nek2 (Homo sapiens) (UniProt P51955).
T6 sequence (whole entry): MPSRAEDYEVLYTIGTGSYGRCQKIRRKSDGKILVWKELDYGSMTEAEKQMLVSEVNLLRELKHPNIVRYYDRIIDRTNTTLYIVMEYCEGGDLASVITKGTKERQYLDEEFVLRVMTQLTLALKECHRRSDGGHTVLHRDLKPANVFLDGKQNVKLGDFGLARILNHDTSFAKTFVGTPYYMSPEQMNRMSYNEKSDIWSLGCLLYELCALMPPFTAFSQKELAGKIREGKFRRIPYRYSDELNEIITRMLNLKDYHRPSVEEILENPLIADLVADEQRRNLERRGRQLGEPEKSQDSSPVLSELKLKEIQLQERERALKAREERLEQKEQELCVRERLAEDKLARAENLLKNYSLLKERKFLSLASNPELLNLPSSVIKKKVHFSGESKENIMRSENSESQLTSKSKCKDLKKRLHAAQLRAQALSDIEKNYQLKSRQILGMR
Conditions: at 0.1 µM.

Assay [15] has as its target T6, Serine/threonine-protein kinase Nek2 (Homo sapiens). The conditions noted are these: at 1 µM.
In assay [16] the target is Serine/threonine-protein kinase Nek6 (Homo sapiens) (UniProt Q9HC98). The conditions noted are these: at 0.1 µM.
Sequence of Serine/threonine-protein kinase Nek6 (Homo sapiens) (Q9HC98 whole entry): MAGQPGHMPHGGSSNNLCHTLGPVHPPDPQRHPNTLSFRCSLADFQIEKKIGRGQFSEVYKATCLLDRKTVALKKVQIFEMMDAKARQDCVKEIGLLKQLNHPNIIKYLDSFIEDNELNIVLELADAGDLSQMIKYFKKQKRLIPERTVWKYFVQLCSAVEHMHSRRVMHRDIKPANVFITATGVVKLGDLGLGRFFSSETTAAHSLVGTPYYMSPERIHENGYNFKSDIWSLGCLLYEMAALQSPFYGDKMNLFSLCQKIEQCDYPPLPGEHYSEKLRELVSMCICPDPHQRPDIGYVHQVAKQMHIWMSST
Assay [17] has the same target. The conditions noted are these: at 1 µM.
Assay [18] deals with Serine/threonine-protein kinase Nek7 (Homo sapiens) (UniProt Q8TDX7). The conditions noted are these: at 0.1 µM.
Sequence of Serine/threonine-protein kinase Nek7 (Homo sapiens) (Q8TDX7 whole entry, looked up): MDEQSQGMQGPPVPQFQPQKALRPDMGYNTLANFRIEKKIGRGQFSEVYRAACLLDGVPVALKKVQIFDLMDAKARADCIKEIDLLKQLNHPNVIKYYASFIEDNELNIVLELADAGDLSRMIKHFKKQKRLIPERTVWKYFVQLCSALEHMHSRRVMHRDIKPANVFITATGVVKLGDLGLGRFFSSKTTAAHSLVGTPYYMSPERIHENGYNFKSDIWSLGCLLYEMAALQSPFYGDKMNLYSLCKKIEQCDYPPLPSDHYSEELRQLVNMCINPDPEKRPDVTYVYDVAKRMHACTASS
For assay [19] the target is unchanged. The conditions noted are these: at 1 µM.
In assay [20] the target is T7, Serine/threonine-protein kinase Nek9 (Homo sapiens) (UniProt Q8TD19).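 Note: reported value is the mean percent inhibition of NEK9.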
T7 sequence (whole entry): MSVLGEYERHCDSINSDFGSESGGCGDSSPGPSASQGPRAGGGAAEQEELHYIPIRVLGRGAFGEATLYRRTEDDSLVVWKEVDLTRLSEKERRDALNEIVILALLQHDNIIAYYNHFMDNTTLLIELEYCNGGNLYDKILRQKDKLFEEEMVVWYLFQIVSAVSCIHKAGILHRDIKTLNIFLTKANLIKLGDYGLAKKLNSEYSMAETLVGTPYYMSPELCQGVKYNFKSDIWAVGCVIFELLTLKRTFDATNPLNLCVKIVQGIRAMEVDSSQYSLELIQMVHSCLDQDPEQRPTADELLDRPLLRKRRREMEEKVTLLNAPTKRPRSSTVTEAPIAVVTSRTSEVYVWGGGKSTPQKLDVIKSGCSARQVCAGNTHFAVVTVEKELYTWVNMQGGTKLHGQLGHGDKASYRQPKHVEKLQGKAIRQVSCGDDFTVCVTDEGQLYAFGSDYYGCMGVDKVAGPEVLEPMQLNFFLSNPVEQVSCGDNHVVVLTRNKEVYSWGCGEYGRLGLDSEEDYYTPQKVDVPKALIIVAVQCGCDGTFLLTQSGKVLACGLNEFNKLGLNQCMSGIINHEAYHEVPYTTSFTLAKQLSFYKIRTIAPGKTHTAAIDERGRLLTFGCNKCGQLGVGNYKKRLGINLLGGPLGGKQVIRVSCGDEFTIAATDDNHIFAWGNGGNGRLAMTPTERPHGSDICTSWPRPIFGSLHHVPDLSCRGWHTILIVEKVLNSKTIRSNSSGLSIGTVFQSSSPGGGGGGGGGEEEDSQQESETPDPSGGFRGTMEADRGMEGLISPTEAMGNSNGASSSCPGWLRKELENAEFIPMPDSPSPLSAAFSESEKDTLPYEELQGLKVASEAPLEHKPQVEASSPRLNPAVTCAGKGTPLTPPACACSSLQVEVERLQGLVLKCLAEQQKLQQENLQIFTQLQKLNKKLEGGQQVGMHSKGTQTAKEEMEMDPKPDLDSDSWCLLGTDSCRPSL
Conditions: at 0.1 µM.

Here are results for one compound from ChEMBL document CHEMBL1961873, “Compounds: GSK PKIS; Assays: Nanosyn kinase panel” (2012).

Sequence of Casein kinase II subunit alpha (Homo sapiens) (P68400 whole entry, looked up): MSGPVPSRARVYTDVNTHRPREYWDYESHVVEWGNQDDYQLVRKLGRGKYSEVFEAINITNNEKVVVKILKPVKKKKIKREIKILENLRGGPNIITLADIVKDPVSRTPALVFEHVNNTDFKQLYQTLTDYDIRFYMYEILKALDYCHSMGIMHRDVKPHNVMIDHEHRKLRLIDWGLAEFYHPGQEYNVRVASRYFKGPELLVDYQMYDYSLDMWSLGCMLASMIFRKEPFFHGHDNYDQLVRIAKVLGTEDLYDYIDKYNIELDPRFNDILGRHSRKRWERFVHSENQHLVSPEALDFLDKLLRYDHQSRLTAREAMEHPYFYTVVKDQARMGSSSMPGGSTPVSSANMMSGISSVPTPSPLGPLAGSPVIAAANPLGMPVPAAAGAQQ
Sequence of Sphingosine kinase 1 (Homo sapiens) (Q9NYA1 whole entry): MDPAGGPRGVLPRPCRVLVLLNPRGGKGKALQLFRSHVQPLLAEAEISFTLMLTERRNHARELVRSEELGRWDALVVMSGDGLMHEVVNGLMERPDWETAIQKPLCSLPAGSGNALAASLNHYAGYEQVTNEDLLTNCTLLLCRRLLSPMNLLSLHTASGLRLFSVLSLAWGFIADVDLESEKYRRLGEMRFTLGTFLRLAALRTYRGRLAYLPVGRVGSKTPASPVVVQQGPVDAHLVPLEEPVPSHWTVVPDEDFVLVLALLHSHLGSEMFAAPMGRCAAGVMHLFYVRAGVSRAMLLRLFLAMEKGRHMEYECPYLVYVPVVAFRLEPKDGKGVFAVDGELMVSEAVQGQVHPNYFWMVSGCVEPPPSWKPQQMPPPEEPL

As for `[O-][S+]1CCN(Cc2ccc(-c3ccc4ncnc(Nc5ccc(OCc6cccc(F)c6)c(Cl)c5)c4c3)o2)CC1`, the inhibition in [1] was 1.32%; in assay [2], 4.71%; in assay [3] it was 0.73%; in assay [4], 12.8%; in assay [5], 4.15%; in [6], 8.15%. Also, the inhibition in [7] stood at 9.46%; in assay [8], 9.09%; in assay [9], 7.58%; in [10], 11.3%; in assay [11], 7.12%; in [12], 1.83%. Further, the inhibition in [13] stood at 3.84%; in [14], 6.03%; in assay [15], 7.92%; in [16], 12.5%; in [17], 1.99%; in assay [18], 2.99%. Besides, the inhibition was 8.43% in assay [19] and 12.2% in assay [20].

For orientation: inhibition means the drop in the measured response relative to a control, in per cent.
